Results reported in PubChem BioAssay AID1259421 (Broad Institute, 2018).
“And” between values parts separate entries of the source, which are not always exact repeats. Identical values can stand only once. The whole screen tested about 6,400 compounds, of which about 610 (9.5%) were called active. Rule as the data show it: active = activity change below about -70%; inconclusive = no clear call, values can overlap the other calls; inactive = above that. What follows is part of a selection rich in actives, with near analogues and random picks from the rest. Where a structure was tested more than once in an assay, its records may differ in their call.

assay: Toxoplasma gondii ME49Luc growth in HeLa cells, luciferase, no IFN-y, primary screen (AID 1259421); details: T. gondii ME49Luc in HeLa, 72 h, stronger effect = lower value, concentration not given here

| SMILES | activity change, negative = inhibition |
| --- | --- |
| CC(C)[C@H](N)C(=O)OCCOCn1cnc2c(=O)[nH]c(N)nc21 | 9.53% (inactive) and 3.52% (inactive) |
| CC(C)c1cc(-c2n[nH]c(=O)n2-c2ccc3c(ccn3C)c2)c(O)cc1O | -82.8% (active) |
| CCOC(=O)N1CSCC1C(=O)O (stereo unspecified) | 0.0863% (inactive) |
| CC(Cc1ccc(O)c(O)c1)C(C)Cc1ccc(O)c(O)c1 (stereo unspecified) | 5.71% (inactive) |
| CCC(c1ccc(O)cc1)C(CC)c1ccc(O)cc1 (stereo unspecified) | 14.8% (inactive) |
| O=C(OC1C[C@H]2CC[C@@H](C1)[N+]21CCCC1)C(O)(c1ccccc1)c1ccccc1 (stereo partly specified) | 13% (inactive) |
| O=C(Nc1ccc([N+](=O)[O-])cc1Cl)c1cc(Cl)ccc1O | -93% (active) and 4.01% (inactive) |
| C[C@H](NC(=O)[C@@H](O)c1cc(F)cc(F)c1)C(=O)N[C@@H]1C(=O)N(C)c2ccccc2-c2ccccc21 | 26.6% (inactive) |
| O=C(O)CN(CCN(CC(=O)O)CC(=O)O)CC(=O)O | 1.89% (inactive) |
| O=C(Nc1ccncc1)Nc1ccc(-c2nc(N3CCOCC3)nc(N3C4CCC3COC4)n2)cc1 | -80% (active) |
| COc1ccc(Cc2nccc3cc(OC)c(OC)cc23)cc1OC | -2.52% (inactive) and -6.18% (inactive) |
| O=[N+]([O-])c1cncn1CCN1CCOCC1 | 23.6% (inactive) |
| C[C@@H](NC(=O)c1ncnc(N)c1Cl)c1ncc(C(=O)Nc2cc(C(F)(F)F)c(Cl)cn2)s1 | 10.6% (inactive) |
| CC(C)c1c(O)ccc2c1CCC1C(C)(C)CCC[C@]21C (stereo partly specified) | 25.1% (inactive) |
| CC(=O)O[C@H]1CC[C@@]2(C)C(C[C@@H](OC(C)=O)[C@]3(C)C2CC[C@@]2(C)[C@H](c4ccoc4)OC(=O)[C@H]4O[C@]423)C1(C)C (stereo partly specified) | -27.9% (inactive) |
| Cc1nc(NC(=O)N2CCC[C@H]2C(N)=O)sc1-c1csc(C(C)(C)C)n1 | 17.5% (inactive) |

| SMILES | activity change, negative = inhibition |
| --- | --- |
| CC(=O)O[C@]1(C(C)=O)CCC2C3C=C(Cl)C4=CC(=O)CC[C@]4(C)C3CC[C@@]21C (stereo partly specified) | 2.15% (inactive) and -3.18% (inactive) |
| Cc1cn(-c2cc(NC(=O)c3ccc(C)c(Nc4nccc(-c5cccnc5)n4)c3)cc(C(F)(F)F)c2)cn1 | -85.2% (active) and -76.5% (active) |
| CO/N=C(\C(=O)N[C@@H]1C(=O)N2C(C(=O)O)=C(CSC(=O)c3ccco3)CS[C@H]12)c1csc(N)n1 | 17.6% (inactive) and -30.2% (inactive) |
| COC(=O)Nc1nc2ccc(C(=O)C3CC3)cc2[nH]1 | -35.4% (inactive) |
| COc1cc2ncnc(Nc3cccc(Cl)c3)c2cc1OC | -46.3% (inactive) |
| CN1CC(C(=O)NC2(C)OC3(O)C4CCCN4C(=O)C(Cc4ccccc4)N3C2=O)CC2c3cccc4[nH]cc(c34)CC21 (stereo unspecified) | -10.4% (inactive) |
| CS(=O)(=O)c1ccc(C(=O)Nc2ccc(Cl)c(-c3ccccn3)c2)c(Cl)c1 | 19.4% (inactive) |
| COC(=O)Nc1nc2ccc(C(=O)c3ccc(F)cc3)cc2[nH]1 | -64.8% (inactive) |
| [2H]C([2H])([2H])C(O)(CCO[C@@H](C)[C@H]1CC[C@H]2/C(=C/C=C3/C[C@@H](O)C[C@H](O)C3=C)CCC[C@]12C)C([2H])([2H])[2H] | 0.514% (inactive) |
| NC(=O)Nc1sc(-c2ccc(F)cc2)cc1C(N)=O | 12.6% (inactive) |
| CCOc1ccc(N=C(C)Nc2ccc(OCC)cc2)cc1 | 3.11% (inactive) |
| CN1C2CCC1CC(OC(=O)c1c[nH]c3ccccc13)C2 (stereo unspecified) | 2.23% (inactive) |
| C=CCn1c(=O)n([C@@H]2O[C@H](CO)[C@@H](O)[C@H]2O)c2nc(N)[nH]c(=O)c21 | -1.47% (inactive) |
| O=C(/C=C/c1ccccc1)c1ccc(O)cc1O | 65.1% (inactive) |
| CCOC(=O)[C@@H](CCc1ccccc1)N[C@H](C)C(=O)N1[C@@H]2CCC[C@H]2C[C@H]1C(=O)O | 14.6% (inactive) |
